# Screening data deposited in PubChem BioAssay by National Center for Advancing Translational Sciences (NCATS).
# Shown are actives, neighbours in structure and some others; about 19% of the full set was active somewhere.
# Marburg entry inh: qHTS for inhibitors of binding or entry into cells for Marburg Virus; AID 540276, 2011; Potency, µM (top dose mostly 37.8 µM), inactives show at the top dose activity change, negative = inhibition, hits mostly inhibitors; hit rate 1.8% among 300,000; Marburg virus pseudotyped entry inhibition, cell reporter; calls by dose curve; tested in HEK293 cells; further: potency means the concentration at half of the fitted maximal effect; on the % scale 0 is the no-effect control and ±100 the full control effect
# Shiga toxin inh: A qHTS for Small Molecule Inhibitors of Shiga Toxin; inhibition, % at 38.7 µM; Vero cells, Shiga toxin protein synthesis inhibition reporter; hit rate 9.2% among 290,000; in the data active means inhibition mostly above about 28%, no sharp cut-off; inactive means mostly below about 43%; further: 0% is about no effect
# Pf growth 48h: Primary qHTS for delayed death inhibitors of the malarial parasite plastid, 48 hour incubation; Potency, µM (doses to about 28.7 µM), for inactives: top-dose activity change, negative = inhibition, most hits filed as inhibitors; AID 504832, 2011; hit rate 5.9% among 310,000; P. falciparum luciferase growth in erythrocytes, 48 h; further: potency means the concentration at half of the fitted maximal effect; on the % scale 0 is the no-effect control and ±100 the full control effect
#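 In quantitative HTS format, infected erythrocytes bearing luciferase-reporter parasites were treated for a single generation at 37 C. Luminescence after adding detection reagent served as the growth measure.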
# Pf growth 96h: Primary qHTS for delayed death inhibitors of the malarial parasite plastid, 96 hour incubation; P. falciparum luciferase reporter growth, 96 h; Potency, µM (highest dose often 28.7 µM), without a hit: at the highest dose activity change, negative = inhibition, most hits filed as inhibitors; hit rate 6.9% among 320,000; AID 504834, 2011; further: potency means the concentration at half of the fitted maximal effect; on the % scale 0 is the no-effect control and ±100 the full control effect
#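 Readout is luminescence from an integrated firefly luciferase in P. falciparum. Red cells, 2% hematocrit and 0.05% parasitemia final, were cultured with compound through two parasite generations (96 hours) at 37 C, 5% CO2.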
# CHX counter: Cycloheximide Counterscreen for Small Molecule Inhibitors of Shiga Toxin | hit rate 12% among 300,000 | AID 2314, 2010 | cell reporter, cycloheximide protein synthesis inhibition counterscreen | max response, %; in the data active means max response mostly above about 13%, no sharp cut-off; inactive means mostly below about 14%; further: read at 38.3 µM for the half of the compounds with a filed dose; 0% is about no effect
# LASV entry inh: qHTS for Inhibitors of binding or entry into cells for Lassa Virus. Lassa virus pseudotype entry inhibition, cell reporter. Potency, µM (titrated, usually from 37.9 µM), without a hit: top-dose activity change, negative = inhibition, hits mostly inhibitors. hit rate 1.2% among 300,000. AID 540256, 2011; calls by dose curve; tested in HEK293 cells; further: potency means the concentration at half of the fitted maximal effect; on the % scale 0 is the no-effect control and ±100 the full control effect; nearly all actives have a fitted effect of over 50% in size
# * marks the source's active call; other numbers are inactive results; u = inconclusive; x = not tested or not shown; [ ] = dose if it differs, or a comment. Unless noted, the call rests on the fitted dose curve; in most records, active means well fitted inhibition curve with a large enough effect; inconclusive means small, poorly fitted or top-dose-only effect, or another doubt; inactive means no such curve, though single readings can be large or run the other way.
SMILES,Marburg entry inh,Shiga toxin inh,Pf growth 48h,Pf growth 96h,CHX counter,LASV entry inh
COC(=O)c1sc(N)c(C(=O)OC)c1CSc1nc2sc3c(c2c(=O)n1C)CCC3,u,15.9,u,1.65µM*,2.4,u
CC(c1ccc(Br)cc1)N1CC23C=CC(O2)C(C(=O)O)C3C1=O (stereo not given),x,-3.5,x,22.8%,-3.2,x
Cc1ccc(C)c(NC2=NC3(CCCCC3)N=C(N)N2)c1,-17.4%,-2.1,u,u,-3.5,23.7%
COc1cc2c(cc1NC(=O)c1cccc(S(=O)(=O)N(C)C)c1)oc1ccccc12,u,66.7*,14.7%,68.1%,24.9*,-36.8%
C[C@H]1CC2C3CC=C4C[C@@H](O)CC[C@]4(C)C3CC[C@]2(C)[C@H]1O (stereo not given in full),12.1%[46.1 µM],x,x,x,x,7.2%[46.1 µM]
COCCn1c(SCC(=O)Nc2ncc(C)s2)nc2sc3c(c2c1=O)CCC3,x,37.7,u,-17.5%,24.6*,x
O=C(Nc1nc2ccccc2c(=O)s1)c1ccc(F)cc1Cl,x,31.9,16.2%,44.4%,17.8,x
CC(C)(C)c1ccc(-c2nnc(NC(=O)c3ccccc3)s2)cc1,3.0%,3.1,51.5%,28.9%,-2.2,-2.5%
COc1ccc(OCC(=O)N2CCc3c([nH]c4ccccc34)C2c2ccccn2)cc1 (stereo not given),x,13.5,-9.5%,u,6.3,x
CCCCn1c(SCC(N)=O)nnc1-c1ccco1,0.2%,-6.1,u,0.0%,-3.2,4.3%
CC(C)CCNC(=O)CCS(=O)(=O)c1cccc2nonc12,4.8%,-13.8,3.8%,11.7µM*,5.0,8.2%
CCN(CC)c1ccc(/C=N/NC(=O)c2ccoc2C)cc1,u,45.2*,210.3%,452.9%,24.5*,u
C/C(=N\Nc1cc(-c2ccccc2)nc(-c2ccc(Br)cc2)n1)c1cccc(N)c1,-7.2%,x,x,x,x,36.8%[14.3 µM]
Fc1ccc(-c2nnc(CSc3nnc4ccccn34)o2)cc1,u,22.3,94.9%,128.9%,39.6*,15.2%
O=C(COC(=O)c1cc(Cl)ccc1O)NCCC1=CCCCC1,x,x,16.7%,2.7%,x,x
CN(CC(=O)Nc1ccccc1F)Cc1cccs1,u,7.9,24.0%,47.6%,7.8,-0.5%
Brc1ccc2nc(-c3c[nH]c4ccccc34)cn2c1,x,64.1*,344.0%,-23.7%,30.6*,x
COc1ccc(-c2cc(C(=O)Nc3ccc(C)c(N)c3)c3ccccc3n2)cc1,u,118.1*,u,-33.5%,18.8*,u
CCOC(=O)C(C)Sc1nc(N2CCOCC2)c2c(c1C#N)CC(C)(C)OC2 (stereo not given),u,x,x,x,x,-17.5%
S=C1NNC2(CC3CC2C2CCCC32)NN1 (stereo not given),19.8%,21.8,4.8%,0.7%,15.6*,u
CCOC(=O)c1ccc(NC(=O)C2CCCN(c3ccc(Sc4ccc(C)cc4)nn3)C2)cc1 (stereo not given),u,x,x,x,x,6.31µM*
CC(C)=CCCC(C)CN1CCC(n2nccc2NC(=O)c2ccc3c(c2)OCO3)CC1 (stereo not given),x,-4.5,10.4µM*,u,-2.8,x
CC(C)(C)C(=O)Nc1ccc(NC(=O)C(C)(C)C)cc1,x,17.2,4.4%,61.0%,4.2,x
CN1C(=O)/C(=C\C=C2/CCCN2C)N(C)C1=S,u,54.4,33.2%,12.5%,22.8*,u
COc1cccc(C(=O)Nc2ccc(C(F)(F)F)n(C)c2=O)c1,u,50.5*,299.8%,243.7%,34.6*,4.0%
SMILES,Marburg entry inh,Shiga toxin inh,Pf growth 48h,Pf growth 96h,CHX counter,LASV entry inh
O=C(CN1CCN(c2ccccc2)CC1)NC(=O)NCc1ccco1,0.3%,24.7,-5.8%,-5.3%,-1.8,u
Cc1ccc2nc(NC(=O)Cc3cccs3)sc2c1,u,125.3*,x,112.7%,50.1*,-4.6%
O=C(c1ccco1)N1CCN(Cc2cc(=O)c(OCc3cccc(F)c3)co2)CC1,u,x,u,u,x,12.2%
CCCC(=O)Nc1nc(C)c(-c2csc(Nc3ccc(Cl)cc3)n2)s1,x,8.6,0.828µM*,u,-1.0,x
O=C(N/N=C\C=C\c1ccc([N+](=O)[O-])o1)c1cccs1,u,100.1*,u,u,32.7*,u
Cc1ccc(NC(=O)C2CCCN(S(=O)(=O)c3c(C)n[nH]c3C)C2)cc1Cl (stereo not given),12.1%[46.1 µM],x,x,x,x,-3.1%[46.1 µM]
CC(=O)NC(c1ccco1)c1cc(F)c2cccnc2c1O (stereo not given),x,x,4.1µM*,u,x,x
O=C(NCCN1C(=O)S/C(=C\c2cccs2)C1=O)c1ccco1,u,37.4,-5.7%,u,45.8*,14.4%
OCCN1CCN(c2nc(NCc3ccco3)c3ccccc3n2)CC1,-26.7%,9.7,u,9.28µM*,1.9,-15.9%
Cc1ccccc1-n1nnnc1SCc1ncc(-c2ccccc2)o1,u,-2.1,-21.4%,-8.1%,7.9,u
COc1ccc2nc(NC(=O)CNS(=O)(=O)c3cccs3)sc2c1,1.9%,9.7,x,-29.2%,12.2,12.5%
COc1ccc(N(CC(=O)NCc2ccccc2OC)S(=O)(=O)c2ccccc2)cc1,10µM*,-11.4,-28.2%,u,-6.4,4.7%[46.1 µM]
